Results as given in the supplement of paper PMC10720658.
± gives the standard deviation of the averaged measurements.

System: AEK1 (Tb927.3.2440)
Assay: percent reduction in TR-FRET probe signal relative to DMSO control; higher = stronger displacement of ATP-site probe (binding)
Details: 1 µM; incubation time 1 h

Structure (SMILES) | percent reduction in TR-FRET probe signal
Nc1nc(NCCNc2ncc(-n3ccnc3)c(-c3ccc(Cl)cc3Cl)n2)ccc1[N+](=O)[O-] | 4.72 ± 12%
Nc1ncnc2c1c(-c1cnc3[nH]ccc3c1)nn2C1CCCC1 | 21.6 ± 20%
CCCCCCCCCCCCCCCCCCOP(=O)([O-])OC1CC[N+](C)(C)CC1 [Perifosine (KRX-0401)] | -18.1 ± 6.6%
O=C1NC(=O)/C(=C/c2ccc3c(c2)OC(F)(F)O3)S1 | -3.7 ± 5.9%
COc1cccc(-n2c(=O)[nH]c3cc(Cl)n(-c4ccc(-c5cccc(OC)c5O)cc4)c3c2=O)c1 | -7.49 ± 2.1%
